# Columns and labels:
# Assay in all cases: DAPPL (digital affinity profiling via proximity ligation, sequencing); 10 mM Tris-HCl pH 7.5, 50 mM NaCl, 1 mM DTT, 4% glycerol, room temperature, 30 min; GST-TFs on glutathione beads, 16-mer random dsDNA library, 0.1% formaldehyde crosslink after washing; high values mean tight binding
# [1] = target: T1, FLI1 (Homo sapiens, UniProt Q01543 1-452); conditions: protein: recombinant; tags: N-terminal GST; dsDNA, one strand shown
# T1 sequence: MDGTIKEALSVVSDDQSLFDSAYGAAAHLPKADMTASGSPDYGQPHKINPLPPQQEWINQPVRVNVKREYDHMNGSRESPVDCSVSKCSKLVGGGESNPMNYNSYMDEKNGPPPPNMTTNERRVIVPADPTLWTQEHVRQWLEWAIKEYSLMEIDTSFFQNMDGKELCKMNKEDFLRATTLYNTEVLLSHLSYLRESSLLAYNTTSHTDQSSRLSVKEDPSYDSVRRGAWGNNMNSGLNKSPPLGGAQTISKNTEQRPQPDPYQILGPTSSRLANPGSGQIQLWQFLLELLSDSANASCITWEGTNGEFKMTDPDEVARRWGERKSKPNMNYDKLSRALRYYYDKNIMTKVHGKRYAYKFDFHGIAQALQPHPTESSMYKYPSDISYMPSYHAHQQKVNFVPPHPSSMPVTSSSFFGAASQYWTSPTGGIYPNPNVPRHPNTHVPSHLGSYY
# Procedure, shortened: (§1)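 In yeast, human transcription factors were expressed with a GST fusion, then pulled down on glutathione beads and given DNA barcodes. Pooled with a tag-only sample, they were exposed to 200 nmole of a 16-mer random double-stranded DNA library (Tris/NaCl/DTT/glycerol buffer, room temperature, 30 min), washed, crosslinked with 0.1% formaldehyde, proximity-ligated using BsaI/T4 ligase for 1 h at 37 °C, PCR-amplified and read on an Illumina NextSeq500. Each hexamer's frequency of reads for a factor, divided by the matching frequency for the tag-only sample, gives the binding signal.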
# [2] = target: T2, ELK1 (Homo sapiens, UniProt P19419 1-428); conditions: protein: recombinant; tags: N-terminal GST; dsDNA, one strand shown
# T2 sequence: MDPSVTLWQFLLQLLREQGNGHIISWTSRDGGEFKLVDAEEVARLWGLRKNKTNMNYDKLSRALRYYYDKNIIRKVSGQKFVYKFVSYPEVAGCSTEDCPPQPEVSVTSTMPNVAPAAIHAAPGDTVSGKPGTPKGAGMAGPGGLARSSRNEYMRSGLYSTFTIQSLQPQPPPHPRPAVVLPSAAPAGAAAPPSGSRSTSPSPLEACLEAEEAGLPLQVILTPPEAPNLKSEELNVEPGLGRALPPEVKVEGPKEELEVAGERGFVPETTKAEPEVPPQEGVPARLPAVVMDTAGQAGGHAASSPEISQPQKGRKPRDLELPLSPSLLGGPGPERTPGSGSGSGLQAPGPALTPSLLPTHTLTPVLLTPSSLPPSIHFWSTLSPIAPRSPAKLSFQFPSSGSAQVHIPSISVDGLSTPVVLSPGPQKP
# Procedure, shortened: as §1
# [3] = target: T3, GABPA (Homo sapiens, UniProt Q06546 1-454); conditions: protein: recombinant; tags: N-terminal GST; dsDNA, one strand shown
# T3 sequence: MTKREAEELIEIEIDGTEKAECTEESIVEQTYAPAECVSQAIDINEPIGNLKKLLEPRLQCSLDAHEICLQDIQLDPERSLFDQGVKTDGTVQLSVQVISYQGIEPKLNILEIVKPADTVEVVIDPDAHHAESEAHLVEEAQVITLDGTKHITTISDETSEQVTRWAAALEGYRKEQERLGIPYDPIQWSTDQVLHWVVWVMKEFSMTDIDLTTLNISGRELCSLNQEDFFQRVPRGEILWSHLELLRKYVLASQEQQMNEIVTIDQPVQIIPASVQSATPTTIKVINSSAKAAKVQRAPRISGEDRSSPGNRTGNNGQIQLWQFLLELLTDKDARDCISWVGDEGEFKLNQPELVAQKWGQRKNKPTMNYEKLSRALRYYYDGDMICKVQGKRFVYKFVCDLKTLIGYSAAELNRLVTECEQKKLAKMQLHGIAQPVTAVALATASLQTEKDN
# Procedure, shortened: as §1
# [4] = target: T4, ERG (Homo sapiens, UniProt P11308 1-479); conditions: protein: recombinant; tags: N-terminal GST; dsDNA, one strand shown
# T4 sequence: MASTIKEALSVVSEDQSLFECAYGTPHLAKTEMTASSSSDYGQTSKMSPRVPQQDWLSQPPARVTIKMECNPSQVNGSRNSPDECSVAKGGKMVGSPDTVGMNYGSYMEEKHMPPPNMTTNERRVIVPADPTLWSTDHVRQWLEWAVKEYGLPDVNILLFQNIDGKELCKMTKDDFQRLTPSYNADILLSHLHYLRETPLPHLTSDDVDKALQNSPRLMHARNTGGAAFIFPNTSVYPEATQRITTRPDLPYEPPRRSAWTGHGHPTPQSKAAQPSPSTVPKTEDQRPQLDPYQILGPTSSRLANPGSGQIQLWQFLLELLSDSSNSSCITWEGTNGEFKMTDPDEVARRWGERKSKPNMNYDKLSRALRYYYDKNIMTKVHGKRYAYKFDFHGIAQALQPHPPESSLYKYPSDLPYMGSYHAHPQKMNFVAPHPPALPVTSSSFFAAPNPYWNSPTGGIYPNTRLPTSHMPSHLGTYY
# Procedure, shortened: as §1
# [5] = target: ELF1 (Homo sapiens, UniProt P32519 1-619); conditions: protein: recombinant; tags: N-terminal GST; dsDNA, one strand shown
# Chain of ELF1 (P32519 whole entry): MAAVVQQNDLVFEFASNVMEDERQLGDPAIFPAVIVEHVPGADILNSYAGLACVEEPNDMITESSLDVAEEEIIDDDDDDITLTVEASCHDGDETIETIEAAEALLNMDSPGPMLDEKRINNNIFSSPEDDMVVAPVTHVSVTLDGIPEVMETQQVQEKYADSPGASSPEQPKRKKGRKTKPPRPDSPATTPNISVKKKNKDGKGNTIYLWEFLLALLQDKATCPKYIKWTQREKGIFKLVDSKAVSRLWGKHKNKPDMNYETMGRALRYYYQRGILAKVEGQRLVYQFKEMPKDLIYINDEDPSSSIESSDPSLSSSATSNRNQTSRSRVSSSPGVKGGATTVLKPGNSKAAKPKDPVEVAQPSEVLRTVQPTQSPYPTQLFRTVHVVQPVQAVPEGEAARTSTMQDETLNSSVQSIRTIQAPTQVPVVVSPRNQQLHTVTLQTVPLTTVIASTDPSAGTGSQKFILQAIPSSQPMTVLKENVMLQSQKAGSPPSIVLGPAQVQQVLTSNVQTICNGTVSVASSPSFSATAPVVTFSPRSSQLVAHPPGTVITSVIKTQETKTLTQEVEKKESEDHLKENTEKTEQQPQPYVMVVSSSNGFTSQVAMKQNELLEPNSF
# Procedure, shortened: as §1
# [6] = target: T5, EHF (Homo sapiens, UniProt Q9NZC4 1-300); conditions: protein: recombinant; tags: N-terminal GST; dsDNA, one strand shown
# T5 sequence: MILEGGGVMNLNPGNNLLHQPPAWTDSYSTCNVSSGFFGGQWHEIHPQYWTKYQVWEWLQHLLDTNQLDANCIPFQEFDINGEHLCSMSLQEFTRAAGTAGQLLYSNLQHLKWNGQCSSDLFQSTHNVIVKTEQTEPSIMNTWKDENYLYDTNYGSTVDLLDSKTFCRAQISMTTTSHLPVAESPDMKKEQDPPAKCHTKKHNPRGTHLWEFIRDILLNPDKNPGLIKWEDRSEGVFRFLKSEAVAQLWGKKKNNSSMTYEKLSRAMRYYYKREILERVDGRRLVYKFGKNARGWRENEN
# Procedure, shortened: as §1
# [7] = target: SPI1 (Homo sapiens, UniProt P17947 1-270); conditions: protein: recombinant; tags: N-terminal GST; dsDNA, one strand shown
# Procedure, shortened: as §1
# [8] = target: SPIB (Homo sapiens, UniProt Q01892 1-262); conditions: protein: recombinant; tags: N-terminal GST; dsDNA, one strand shown
# Chain of SPIB (Q01892 whole entry): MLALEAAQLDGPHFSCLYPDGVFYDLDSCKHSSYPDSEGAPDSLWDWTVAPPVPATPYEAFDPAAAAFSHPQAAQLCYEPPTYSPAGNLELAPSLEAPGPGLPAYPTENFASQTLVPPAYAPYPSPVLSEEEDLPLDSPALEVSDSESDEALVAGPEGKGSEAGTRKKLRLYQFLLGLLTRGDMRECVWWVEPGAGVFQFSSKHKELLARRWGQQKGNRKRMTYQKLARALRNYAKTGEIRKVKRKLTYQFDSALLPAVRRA
# Procedure, shortened: as §1
# [9] = target: T6, ELK3 (Homo sapiens, UniProt P41970 1-407); conditions: protein: recombinant; tags: N-terminal GST; dsDNA, one strand shown
# T6 sequence: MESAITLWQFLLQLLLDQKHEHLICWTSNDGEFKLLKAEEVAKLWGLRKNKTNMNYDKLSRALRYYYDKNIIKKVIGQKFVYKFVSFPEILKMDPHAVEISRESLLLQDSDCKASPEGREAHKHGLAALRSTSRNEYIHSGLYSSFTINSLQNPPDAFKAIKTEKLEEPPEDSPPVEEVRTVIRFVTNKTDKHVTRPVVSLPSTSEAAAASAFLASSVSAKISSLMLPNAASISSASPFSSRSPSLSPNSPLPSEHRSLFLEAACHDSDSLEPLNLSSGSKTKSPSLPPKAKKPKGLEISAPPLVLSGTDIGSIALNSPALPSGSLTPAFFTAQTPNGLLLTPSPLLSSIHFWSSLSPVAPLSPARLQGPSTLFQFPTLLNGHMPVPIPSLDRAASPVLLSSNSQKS
# Procedure, shortened: as §1
# [10] = target: T7, FEV (Homo sapiens, UniProt Q99581 1-238); conditions: protein: recombinant; tags: N-terminal GST; dsDNA, one strand shown
# T7 sequence: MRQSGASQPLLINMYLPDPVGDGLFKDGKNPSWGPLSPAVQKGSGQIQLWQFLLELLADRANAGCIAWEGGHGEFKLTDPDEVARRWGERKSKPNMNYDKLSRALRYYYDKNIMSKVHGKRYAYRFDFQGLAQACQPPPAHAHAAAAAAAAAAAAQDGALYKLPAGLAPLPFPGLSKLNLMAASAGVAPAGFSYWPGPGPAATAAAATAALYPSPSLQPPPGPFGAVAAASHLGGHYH
# Procedure, shortened: as §1
# [11] = target: ETV5 (Homo sapiens, UniProt P41161 1-510); conditions: protein: recombinant; tags: N-terminal GST; dsDNA, one strand shown
# Chain of ETV5 (P41161 whole entry): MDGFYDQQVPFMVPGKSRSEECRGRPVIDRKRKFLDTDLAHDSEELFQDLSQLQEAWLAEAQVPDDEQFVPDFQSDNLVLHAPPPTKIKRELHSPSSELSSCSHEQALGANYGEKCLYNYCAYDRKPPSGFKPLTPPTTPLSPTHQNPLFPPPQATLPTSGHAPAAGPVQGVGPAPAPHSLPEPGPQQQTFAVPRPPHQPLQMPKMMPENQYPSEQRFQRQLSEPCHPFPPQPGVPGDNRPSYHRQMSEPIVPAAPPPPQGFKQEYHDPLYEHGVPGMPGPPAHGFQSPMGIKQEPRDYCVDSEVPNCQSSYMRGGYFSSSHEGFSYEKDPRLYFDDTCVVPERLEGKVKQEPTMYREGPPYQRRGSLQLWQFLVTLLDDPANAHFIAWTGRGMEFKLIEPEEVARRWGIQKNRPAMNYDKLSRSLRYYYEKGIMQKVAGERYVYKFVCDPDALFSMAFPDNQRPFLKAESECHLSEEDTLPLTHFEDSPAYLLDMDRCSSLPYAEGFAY
# Procedure, shortened: as §1
# [12] = target: HSF1 (Homo sapiens, UniProt Q00613 1-529); conditions: protein: recombinant; tags: N-terminal GST; chain copies: 3; dsDNA, one strand shown
# Chain of HSF1 (Q00613 whole entry): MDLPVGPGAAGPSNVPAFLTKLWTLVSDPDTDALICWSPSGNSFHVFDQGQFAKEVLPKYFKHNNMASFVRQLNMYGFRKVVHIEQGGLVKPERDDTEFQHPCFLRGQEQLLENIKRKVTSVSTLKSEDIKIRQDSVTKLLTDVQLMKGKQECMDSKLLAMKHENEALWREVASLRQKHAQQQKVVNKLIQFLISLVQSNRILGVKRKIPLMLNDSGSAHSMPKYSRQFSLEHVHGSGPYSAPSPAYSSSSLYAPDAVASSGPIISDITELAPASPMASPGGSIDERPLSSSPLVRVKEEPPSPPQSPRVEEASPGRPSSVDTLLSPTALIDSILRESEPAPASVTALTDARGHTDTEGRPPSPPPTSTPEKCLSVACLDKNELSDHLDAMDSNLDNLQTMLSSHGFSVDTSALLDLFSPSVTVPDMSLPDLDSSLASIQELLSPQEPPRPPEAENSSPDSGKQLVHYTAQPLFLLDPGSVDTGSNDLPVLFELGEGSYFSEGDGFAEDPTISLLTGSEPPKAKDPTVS
# Procedure, shortened: as §1
# [13] = target: T8, SPIC (Homo sapiens, UniProt Q8N5J4 1-248); conditions: protein: recombinant; tags: N-terminal GST; dsDNA, one strand shown
# T8 sequence: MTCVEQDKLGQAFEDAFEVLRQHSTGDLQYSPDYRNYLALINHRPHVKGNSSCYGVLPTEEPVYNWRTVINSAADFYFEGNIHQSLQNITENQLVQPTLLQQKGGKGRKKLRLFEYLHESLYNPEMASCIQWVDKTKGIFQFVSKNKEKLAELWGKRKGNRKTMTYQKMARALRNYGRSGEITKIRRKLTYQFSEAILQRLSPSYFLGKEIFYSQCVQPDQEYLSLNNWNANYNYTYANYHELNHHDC
# Procedure, shortened: as §1
# [14] = target: ELF4 (Homo sapiens, UniProt Q99607 1-663); conditions: protein: recombinant; tags: N-terminal GST; dsDNA, one strand shown
# Chain of ELF4 (Q99607 whole entry): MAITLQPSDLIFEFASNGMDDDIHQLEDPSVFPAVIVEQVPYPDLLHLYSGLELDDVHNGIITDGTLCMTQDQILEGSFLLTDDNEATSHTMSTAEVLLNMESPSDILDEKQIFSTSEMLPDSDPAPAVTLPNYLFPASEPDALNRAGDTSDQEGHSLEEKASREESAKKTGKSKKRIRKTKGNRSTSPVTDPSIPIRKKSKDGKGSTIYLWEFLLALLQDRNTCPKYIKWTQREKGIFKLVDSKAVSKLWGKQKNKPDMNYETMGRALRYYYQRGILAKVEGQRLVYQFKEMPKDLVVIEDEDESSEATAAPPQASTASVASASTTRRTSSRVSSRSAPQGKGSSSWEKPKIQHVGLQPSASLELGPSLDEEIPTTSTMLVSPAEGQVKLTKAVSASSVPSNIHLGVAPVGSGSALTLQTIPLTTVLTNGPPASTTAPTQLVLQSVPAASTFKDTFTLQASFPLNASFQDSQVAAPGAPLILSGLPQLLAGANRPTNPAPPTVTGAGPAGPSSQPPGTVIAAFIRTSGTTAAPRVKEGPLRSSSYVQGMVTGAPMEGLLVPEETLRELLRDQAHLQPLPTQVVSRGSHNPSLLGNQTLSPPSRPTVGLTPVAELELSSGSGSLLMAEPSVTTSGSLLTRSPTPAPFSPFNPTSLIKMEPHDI
# Procedure, shortened: as §1
# [15] = target: T9, ELK4 (Homo sapiens, UniProt P28324-2 1-405); conditions: protein: recombinant; tags: N-terminal GST; dsDNA, one strand shown
# T9 sequence: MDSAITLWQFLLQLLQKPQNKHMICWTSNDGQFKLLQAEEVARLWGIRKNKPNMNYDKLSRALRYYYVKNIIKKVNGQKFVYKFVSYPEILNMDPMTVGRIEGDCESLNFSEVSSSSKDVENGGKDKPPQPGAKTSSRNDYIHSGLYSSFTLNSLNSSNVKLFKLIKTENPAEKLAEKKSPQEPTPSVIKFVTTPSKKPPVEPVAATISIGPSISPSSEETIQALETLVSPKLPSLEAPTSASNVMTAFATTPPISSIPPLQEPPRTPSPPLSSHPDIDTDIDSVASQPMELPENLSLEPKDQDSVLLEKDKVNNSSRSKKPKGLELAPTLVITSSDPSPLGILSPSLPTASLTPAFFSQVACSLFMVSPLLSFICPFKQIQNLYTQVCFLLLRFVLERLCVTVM
# Procedure, shortened: as §1
# [16] = target: T10, ETV2 (Homo sapiens, UniProt O00321 1-342); conditions: protein: recombinant; tags: N-terminal GST; dsDNA, one strand shown
# T10 sequence: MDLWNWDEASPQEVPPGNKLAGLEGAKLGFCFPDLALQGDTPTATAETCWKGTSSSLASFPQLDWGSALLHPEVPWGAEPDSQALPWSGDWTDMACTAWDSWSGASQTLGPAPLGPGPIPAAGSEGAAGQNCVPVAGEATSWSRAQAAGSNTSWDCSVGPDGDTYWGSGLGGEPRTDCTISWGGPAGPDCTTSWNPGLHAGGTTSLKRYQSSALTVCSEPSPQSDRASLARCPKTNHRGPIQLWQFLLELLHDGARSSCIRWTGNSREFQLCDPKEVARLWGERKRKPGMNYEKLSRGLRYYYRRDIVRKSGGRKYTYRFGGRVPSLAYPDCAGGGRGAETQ
# Procedure, shortened: as §1
# [17] = target: T11, ELF3 (Homo sapiens, UniProt P78545 1-371); conditions: protein: recombinant; tags: N-terminal GST; dsDNA, one strand shown
# T11 sequence: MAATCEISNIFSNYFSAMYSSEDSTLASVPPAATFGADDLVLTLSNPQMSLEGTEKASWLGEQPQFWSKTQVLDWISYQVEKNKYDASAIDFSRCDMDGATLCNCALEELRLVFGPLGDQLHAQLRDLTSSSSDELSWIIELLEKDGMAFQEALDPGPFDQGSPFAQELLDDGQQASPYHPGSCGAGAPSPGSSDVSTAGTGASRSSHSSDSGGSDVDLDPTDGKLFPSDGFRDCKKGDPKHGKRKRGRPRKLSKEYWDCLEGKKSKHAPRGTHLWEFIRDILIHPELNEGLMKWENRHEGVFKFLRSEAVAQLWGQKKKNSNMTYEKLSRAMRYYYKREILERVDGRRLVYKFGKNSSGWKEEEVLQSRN
# Procedure, shortened: as §1
# [18] = target: CRX (Homo sapiens, UniProt O43186 1-299); conditions: protein: recombinant; tags: N-terminal GST; dsDNA, one strand shown
# Chain of CRX (O43186 whole entry): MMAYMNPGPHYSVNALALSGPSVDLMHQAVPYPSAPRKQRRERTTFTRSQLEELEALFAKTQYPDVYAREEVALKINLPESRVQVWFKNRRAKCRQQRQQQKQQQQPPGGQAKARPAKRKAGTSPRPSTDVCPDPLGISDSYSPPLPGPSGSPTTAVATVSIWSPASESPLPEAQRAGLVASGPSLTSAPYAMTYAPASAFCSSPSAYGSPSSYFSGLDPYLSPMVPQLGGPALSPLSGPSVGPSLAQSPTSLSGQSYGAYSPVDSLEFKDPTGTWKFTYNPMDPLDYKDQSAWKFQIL
# Procedure, shortened: as §1
# [19] = target: ETV1 (Homo sapiens, UniProt P50549 1-477); conditions: protein: recombinant; tags: N-terminal GST; dsDNA, one strand shown
# Chain of ETV1 (P50549 whole entry): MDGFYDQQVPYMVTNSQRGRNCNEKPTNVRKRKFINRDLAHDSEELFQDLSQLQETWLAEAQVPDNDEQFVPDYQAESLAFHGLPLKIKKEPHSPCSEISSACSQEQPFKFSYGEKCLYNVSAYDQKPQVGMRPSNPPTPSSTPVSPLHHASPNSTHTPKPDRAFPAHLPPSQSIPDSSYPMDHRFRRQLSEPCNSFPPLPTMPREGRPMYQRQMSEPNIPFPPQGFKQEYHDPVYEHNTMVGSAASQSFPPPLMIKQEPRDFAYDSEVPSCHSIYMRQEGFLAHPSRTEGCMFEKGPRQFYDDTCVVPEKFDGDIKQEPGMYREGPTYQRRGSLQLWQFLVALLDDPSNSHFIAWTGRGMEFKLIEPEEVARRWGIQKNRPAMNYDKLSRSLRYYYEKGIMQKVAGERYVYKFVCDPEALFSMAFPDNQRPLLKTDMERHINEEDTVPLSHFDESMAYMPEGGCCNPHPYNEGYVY
# Procedure, shortened: as §1
sequence,measurement,setting,value
TCCTTT,binding signal,[1],"1.64 fold enrichment (6-mer frequency, TF over GST control)"
same,binding signal,[2],"1.75 fold enrichment (6-mer frequency, TF over GST control)"
same,binding signal,[3],"1.72 fold enrichment (6-mer frequency, TF over GST control)"
same,binding signal,[4],"1.79 fold enrichment (6-mer frequency, TF over GST control)"
same,binding signal,[5],"1.81 fold enrichment (6-mer frequency, TF over GST control)"
same,binding signal,[6],"1.73 fold enrichment (6-mer frequency, TF over GST control)"
same,binding signal,[7],"1.83 fold enrichment (6-mer frequency, TF over GST control)"
same,binding signal,[8],"1.67 fold enrichment (6-mer frequency, TF over GST control)"
same,binding signal,[9],"1.81 fold enrichment (6-mer frequency, TF over GST control)"
same,binding signal,[10],"1.69 fold enrichment (6-mer frequency, TF over GST control)"
same,binding signal,[11],"1.69 fold enrichment (6-mer frequency, TF over GST control)"
same,binding signal,[12],"1.57 fold enrichment (6-mer frequency, TF over GST control)"
same,binding signal,[13],"1.76 fold enrichment (6-mer frequency, TF over GST control)"
same,binding signal,[14],"1.77 fold enrichment (6-mer frequency, TF over GST control)"
same,binding signal,[15],"1.62 fold enrichment (6-mer frequency, TF over GST control)"
same,binding signal,[16],"1.47 fold enrichment (6-mer frequency, TF over GST control)"
same,binding signal,[17],"1.78 fold enrichment (6-mer frequency, TF over GST control)"
same,binding signal,[18],"1.67 fold enrichment (6-mer frequency, TF over GST control)"
same,binding signal,[19],"1.68 fold enrichment (6-mer frequency, TF over GST control)"

# Source: article PMC7862700, “An all-to-all approach to the identification of sequence-specific readers for epigenetic DNA modifications on cytosine”
